Most compounds without a hit are left out; they make up all but 2.4% or so of the library.
Rango complex inh = prevents formation of the Rango-importin beta complex; Q14974; Rango CFP/YFP FRET sensor + importin beta, 45 min; Potency, µM (top dose mostly 92.2 µM); hit rate 0.031% among 340,000; AID 540263; calls by dose curve; further: nearly all actives have a fitted effect of over 15% in size
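FRET biosensor (snurportin 1 IBB flanked by EYFP and cerulean), 50 nM, with compound 5 min, then 0.125 microM importin beta in PBS, 1 mM DTT, 0.02% Tween-20, 0.1% BSA. CFP/YFP ratio read after 45 min at room temperature; pre-read flags interference.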
PTAP TSG101 blk = blocks PTAP/TSG101 interaction to inhibit HIV-1 budding. Q99816. Fluorescence polarization, FITC-PTAP peptide / Tsg101 binding. Potency, µM (titrated, usually from 115 µM), actives largely listed as inhibitors. 340,000 tested, under 10 active; active means well fitted inhibition curve with a large enough effect in the main read-out, with a control signal flat, not every such curve was filed as active; inconclusive means small, poorly fitted or top-dose-only effect, or effect the other way, or a change in a side signal; inactive means no such curve, though single readings can be large or run the other way
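Compounds were pin-transferred onto Tsg101 binding domain (10 uM final) in HEPES pH 7.5 buffer, then FITC-PTAP peptide was added at 50 nM final. After 20 min at RT, polarization reported peptide displacement across a qHTS concentration series.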
ALOX12 inh = inhibitors of human 12S-lipoxygenase ALOX12; hit rate 1.1% among 580,000; purified 12hLO, xylenol orange hydroperoxide absorbance; P18054; Potency, µM (doses to about 108 µM), hits mostly inhibitors; AID 1671190
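Purified human 12hLO (150 nM final) in 25 mM Hepes, 0.01% Triton X-100, pH 7.0 was preincubated 15 min at room temperature with compound. Then 40 uM arachidonic acid was added, 30 min. Hydroperoxide was read by Fe-XO absorbance ratio 573/405 nm.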
TDP1 inh = TDP1 (human) enzyme inhibition | Q9NUW8 | recombinant TDP1, AlphaScreen DNA substrate cleavage | Potency, µM (doses to about 130 µM), actives largely listed as inhibitors | hit rate 0.28% among 350,000 | AID 485290; further: nearly all actives have a fitted effect of over 40% in size
Target sequence (Q9NUW8 whole entry, looked up): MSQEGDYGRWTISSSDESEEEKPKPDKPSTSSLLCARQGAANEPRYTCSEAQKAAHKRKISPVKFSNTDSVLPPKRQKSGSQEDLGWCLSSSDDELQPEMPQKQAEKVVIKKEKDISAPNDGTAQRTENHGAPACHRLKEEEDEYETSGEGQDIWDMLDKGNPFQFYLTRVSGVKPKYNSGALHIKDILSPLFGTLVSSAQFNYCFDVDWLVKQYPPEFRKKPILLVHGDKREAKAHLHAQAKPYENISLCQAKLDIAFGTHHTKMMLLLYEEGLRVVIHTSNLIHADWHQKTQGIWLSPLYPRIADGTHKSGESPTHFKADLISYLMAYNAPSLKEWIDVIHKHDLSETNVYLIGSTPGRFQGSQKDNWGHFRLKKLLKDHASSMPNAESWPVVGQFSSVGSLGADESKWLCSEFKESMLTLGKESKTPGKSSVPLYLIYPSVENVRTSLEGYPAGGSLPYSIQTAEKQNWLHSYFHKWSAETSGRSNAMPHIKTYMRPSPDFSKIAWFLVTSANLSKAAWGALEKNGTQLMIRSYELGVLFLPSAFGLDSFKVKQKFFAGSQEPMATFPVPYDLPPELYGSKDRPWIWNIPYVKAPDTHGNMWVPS
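Recombinant E. coli-expressed Tdp1 (1 nM) preincubated with compound 15 min at RT, then 5'-biotin/3'-phosphotyrosine-FITC DNA substrate (15 nM) added for 5 min. AlphaScreen beads (10 ug/ml) added, 10 min RT; tyrosine-FITC cleavage read as signal loss.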
Rango release inh = inhibition of RanGTP-driven Rango-importin beta dissociation | hit rate 0.071% among 340,000 | Potency, µM (series often up to 46.1 µM) | Biochemical FRET Rango-importin beta, RanGTP-induced dissociation | O95149+P62826; calls by dose curve; further: nearly all actives have a fitted effect of over 45% in size
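Rango FRET biosensor (snurportin-1 IBB flanked by N-terminal EYFP and C-terminal CFP10) at 0.1 uM, with 0.25 uM importin beta in PBS, 1mM DTT, 0.02% Tween-20, 0.1% BSA. 0.6 uM Ran, 2mM GTP and 0.2 uM RCC1 were then added for 45 min at room temperature. Inhibition read as loss of FRET rise.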
ClpP mod = qHTS Assay for Activators of ClpP; ATP-dependent Clp protease proteolytic subunit (Bacillus subtilis (strain 168)), P80244; purified B. subtilis ClpP, FRET peptide cleavage, 20 min; Potency, µM (series often up to 57.5 µM); hit rate 1.9% among 340,000; active means well fitted falling curve with a large enough effect; inconclusive means small, poorly fitted or top-dose-only effect; inactive means no such curve, though single readings can be large or run the other way; further: the source files actives as falling curves though it sought activators and does not explain the sign; nearly all actives have a fitted effect of over 65% in size
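Purified B. subtilis ClpP, 10 microg/mL final in Tris/HCl pH8 with KCl, BSA, glycerol and Tween-20, cleaved an Abz/nitrotyrosine-quenched decapeptide. Fluorescence (ex 320, em 430) was read at 0 and 20 min at room temperature. Delta was normalized to 5.8 microM ADEP and DMSO/no-enzyme controls.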
Numbers stand for hits; n = inactive; u = inconclusive; x = no result shown; ! = not confirmed by another sample; [ ] = another dose, or the depositor's remark. Unless noted, the call rests on the fitted dose curve; in most records, active means well fitted curve in the direction sought with a large enough effect; inconclusive means small, poorly fitted or top-dose-only effect, or another doubt; inactive means no such curve, though single readings can be large; an effect the other way counts as inactive or inconclusive.

SMILES | Rango complex inh | PTAP TSG101 blk | ALOX12 inh | TDP1 inh | Rango release inh | ClpP mod
CCN(C(=O)c1ccc(-n2ccnc2-c2nc[nH]c2C)cc1)c1ccccc1 | x | x | n | x | x | x
Cc1ccc(-c2nn(-c3ccccc3)cc2C=C2C(=O)CC(C)(C)CC2=O)cc1 | n | n | 7.9µM | n | n | n
S=c1[nH]nc(Cc2ccccc2)n1Cc1ccco1 | n | n | 35.5µM | n | n | n
CC1=C(C(=O)Nc2ccccc2)C(c2ccccc2)NC(=S)N1 (configuration not stated) | x | x | n | x | x | x
c1coc(CNCC2OCCc3ccccc32)c1 (configuration not stated) | n | n | n | n | n | n
Cc1ccc2c(c1)-c1nc3ccccc3cc1/C2=C\c1ccncc1 | x | x | n | x | x | x
Cc1cccc(N=C2NN=C(c3ccc4c(c3)OCCO4)CS2)c1 | n | n | n | n | n | n
Cc1cc(C(=O)CSc2nc3ccccc3o2)c(C)n1CC1CCCO1 (configuration not stated) | n | n | n | n | n | 28.2µM
O=C(NN=C(/C=C/c1ccccc1)/C=C/c1ccccc1)C(c1ccccc1)c1ccccc1 | x | x | n | x | x | x
COc1ccc(CCNC(=S)NCc2ccc(Cl)c(Cl)c2)cc1OC | n | n | 45µM | n | n | x
S=C1NC2(CCCCCC2)NN1c1ccccc1 | x | x | 1.41µM | x | x | x
CC(=O)Nc1cc(-c2ccccc2N(C)C)cn2c(-c3ccc(S(C)(=O)=O)cc3)cnc12 | x | x | n | x | x | n
COc1ccc(-c2cc3nc4c(c(=O)n3[nH]2)CCC4)cc1 | n | n | n | n | n | 22µM
COc1cc(/C=C2\C(=O)ON=C2c2ccccc2)cc(OC)c1OC | n | n | u | n | n | n
Cc1ccccc1OCc1nnc(SCC(=O)Nc2ccc3c(c2)oc2ccccc23)n1C | n | n | n | n | n | 14.1µM
CCC(=O)Nc1c(S(=O)(=O)c2ccccc2)c2nc3ccccc3nc2n1C(C)c1ccccc1 (configuration not stated) | u | n | n | n | u | 32µM
CCN(CC)c1nc(N)c2c(N)n(-c3ccccc3C)c(=S)c(C#N)c2c1C#N | u | n | n | n | u | n
COc1ccc(/C=C/C(=O)Nc2nc(C)cc(C)n2)cc1OC | u | n | n | n | n | 35µM
Cc1ccc(CNC(=O)c2ccc(N3CCC4(CC3)CC(c3ccccc3)=NO4)c(NC(=O)c3ccccc3)c2)cc1 | n | n | n | n | n | u
CCn1cc(-c2ccc(C)cc2)cc1C(=O)NC1CC1 | x | x | n | x | x | x
CC(C)CCN1CCC2(CC1)CC(C(C)C)=NO2 | x | x | n | x | x | x
Cc1cccc(NC(=O)CNC(=O)CCc2nc3sc4c(c3c(=O)[nH]2)CCCC4)c1C | u | n | 10µM | u | u | n
COC(=O)c1ccccc1NC(=O)NCc1cccnc1 | n | n | n | n | n | 28µM
COc1cc(CN2CCN(Cc3ccccc3C)CC2)cc(OC)c1O | x | x | 1µM | x | x | x
COc1cc(OC)cc(-c2cc3nc4c(c(N5CCN(c6cnccn6)CC5)n3n2)CCCC4)c1 | x | x | n | x | x | x
SMILES | Rango complex inh | PTAP TSG101 blk | ALOX12 inh | TDP1 inh | Rango release inh | ClpP mod
CCCCNC(=O)CCC(=O)Nc1ccc2nc(N3CCN(C)CC3)cc(C)c2c1 | n | n | n | n | n | n
C/C(=N\NC(=O)c1cccs1)c1cccc(Br)c1 | x | x | n | x | x | x
CC(C)Cc1cc(-c2ccco2)c(C#N)c(N)n1 | u | n | x | n | n | 3.2µM
CC(C)CCNC(=O)N1CCC2(CC1)NC(=O)c1ccccc1O2 | x | x | n | x | x | x
C=CCn1c(SCc2nc3sc(C(=O)O)c(C)c3c(=O)[nH]2)nnc1-c1ccc(C(C)(C)C)cc1 | u | n | n | 20µM | n | x
Cc1nn2c(c1-c1ccnn1C(C)C)N(C(=O)C(C)C)CCC2 | x | x | n | x | x | x
O=C(c1ccc(F)cc1Cl)N1CCC(Cc2nc(-c3ccccc3)no2)CC1 | x | x | n | x | x | x
CN1CCN(CCCNC(=O)Cn2ncc3c4ccccc4n(C)c3c2=O)CC1 | n | n | n | n | n | n
COc1ccc(NC(=O)COc2ccc(/C=C/c3cc[n+](C)cc3)cc2OC)cc1 | u | n | u | x | u | x
CCOc1ccc(-c2[nH]ncc2-c2ccc(Br)cc2)c(O)c1 | x | x | 28µM | x | x | x
Cc1ccc(-c2cc(Nc3ccccc3C(F)(F)F)nc(C)n2)cc1 | x | x | 16µM | x | x | x
S=C1NC=NC2N=CNC12 (configuration not stated) | x | x | x | 14µM | x | x
C/C(=N/NC(=O)C1CC1(c1ccc(C)cc1)c1ccc(C)cc1)c1cccc2ccccc12 (configuration not stated) | x | x | n | x | x | x
COc1ccc(-c2nc(-c3cccs3)c(-c3cccs3)[nH]2)cc1O | u | n | n | n | n | 25.1µM
Cc1ccsc1C1Nc2ccccc2-c2nc3ccccc3n21 (configuration not stated) | n | n | n | n | n | n
COC(=O)c1ccccc1NC(=O)NCc1ccccn1 | n | n | n | n | n | 28µM
Oc1ccccc1/C=N/n1c(COc2ccccc2)n[nH]c1=S | u | n | n | x | n | 35µM
CC(=O)c1c(C)[nH]c(C(=O)Cn2nnc(-c3ccc(C(C)C)cc3)n2)c1C | x | x | 16µM | x | x | x
O=c1oc2cc(OCc3nn[nH]n3)ccc2c2c1CCCC2 | n | n | n | n | n | n
CCN(CC)S(=O)(=O)c1ccc(NC(=O)c2nn(C(C)C)c(=O)c3ccccc23)cc1 | x | x | n | x | x | x
Cc1noc(C)c1C(=O)N1CCCCCCn2c(nnc2-c2ccc(F)cc2)CC1 | x | x | n | x | x | x
Cc1cccc(OCC2(CNCC3CCCC3)C[C@@H](O)[C@@H](O)C2)n1 (some centres not stated) | x | x | n | x | x | x
Cc1c(NCc2ccncc2)cccc1C(=O)O | n | n | u | x | n | n
OC1CCN(c2c3c(nc4cc(-c5cccc(F)c5)nn24)CCCC3)CC1 | n | n | n | n | n | n
Cc1cccc(C(=O)NCC23CCC=C2N(C)C(=O)CC3)c1 (configuration not stated) | x | x | n | x | x | x
